From PubChem BioAssay (NCI)
Compounds without any hit were thinned out: in the full panel of roughly 83,000, 20% have a hit.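 48-hour exposure, single concentration, 96-well plates; percent growth endpoint where 0 means no net growth. Active: below 10.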 Calls of active or inactive are those of the source.

test system: M14 melanoma; test: NCI-60 one-dose screen, 48 h (100 = growth as untreated, 0 = no growth, -100 = all killed); details: 10 µM unless noted

| SMILES | growth |
| --- | --- |
| CC1=CCc2ccccc21 | 105% (inactive) |
| O=C1Nc2ccccc2/C1=C/C(=O)c1ccc(N2CCCCC2)cc1 | 107% (inactive) |
| COc1ccc2nc3c(cc2c1)C(=O)CC(c1ccccc1)C3 (stereo not drawn) | 9.28% (active) |
| Oc1ccc(N=Nc2nccs2)c(O)c1 | 68% (inactive) |
| Cc1cc(-c2ccc(N=Nc3c(S(=O)(=O)O)cc4cc(S(=O)(=O)O)cc(N)c4c3O)c(C)c2)ccc1N=Nc1cc(S(=O)(=O)O)c2ccccc2c1O | 101% (inactive) |
| C#CCNC(=O)CC[C@]1(C)[C@H]2CC[C@@H]3[C@@H]([C@@](C)(O)CCC=C(C)C)CC[C@@]3(C)[C@]2(C)CC[C@H]1C(=C)C | 53.1% [100 µM] (inactive) |
| CC(=O)Nc1ccc2nc3ccc(NC(C)=O)cc3[n+](-c3ccccc3)c2c1 | 107% (inactive) |
| CCN(CC)CCCCCCNc1cccc2cc(Br)cnc12 | 50.1% (inactive) |
| COc1ccc(NC(=S)NNc2ccc(-c3ccc(OC)c(OC)c3)nn2)cc1 | 99.2% (inactive) |
| O=[N+]([O-])c1cc([N+](=O)[O-])c(NN=C(c2ccc(O)cc2)c2ccc(O)cc2)cc1Cl | -86.8% (active) |
| CC(C)C1=NOC(=O)C1=Cc1cn(-c2ccccc2)nc1-c1cccc([N+](=O)[O-])c1 | 78.3% (inactive) |
| C=C(C)[C@@H]1CC[C@]2(C(=O)NCCNCCNCCN)CC[C@]3(C)[C@H](CC[C@@H]4[C@@]5(C)CC[C@H](O)C(C)(C)[C@@H]5CC[C@]43C)[C@@H]12 | -31% [100 µM] (active) |
| O=C1COCCN1c1ccc(Nc2nc(Cl)nc(N3CCOCC3)n2)cc1 | 98.2% (inactive) |
| Cn1cc(-c2noc(-c3cn(C)c4ncc(F)cc34)n2)c2cc(Br)ccc21 | 85.7% (inactive) |
| CC1(C)NCCC[C@]2(C)[C@H]3C=CC4=C5C[C@](C)(CO)CC[C@]5(C)CC[C@@]4(C)[C@]3(C)CC[C@@H]12 | -82.1% [100 µM] (active) |
| CCCC(NC(=O)OCc1ccccc1)C(=O)O (stereo not drawn) | 93.1% (inactive) |
| CC(C)C1=NOC(=O)C1=Cc1cn(-c2ccccc2)nc1-c1ccc(Cl)cc1 | 76.4% (inactive) |
| COc1cc(OC)cc(C(=O)Nc2cc(-c3cccnc3)nc(NCCCN3CCOCC3)n2)c1 | 104% (inactive) |
| Brc1ccc2c(c1)CN(C1CCCCC1)CO2 | 105% (inactive) |

| SMILES | growth |
| --- | --- |
| CC/C=C(\C)C(CCC)(CN=O)C(=O)OCC (stereo not drawn) | 99.3% (inactive) |
| O=C(Nc1ccc(F)cc1)c1ccccc1 | 106% (inactive) |
| O=C(O)c1cccc(CN2CCN(c3cc4c(cc3F)c(=O)c(C(=O)O)cn4C3CC3)CC2)c1O | 101% (inactive) |
| COC(=O)c1c(C)[nH]c(/C=C2\N=C(c3ccc[nH]3)C=C2OC)c1C | -24% (active) |
| C=CCCC1(C)NC(=O)NC1=O (stereo not drawn) | 98.1% (inactive) |
| O=[N+]([O-])c1cccc(N=NNc2cccc([N+](=O)[O-])c2)c1 | 102% (inactive) |
| Cc1ccc(N)c(O)c1 | 85.6% (inactive) |
| CCN(CC)c1ccc2cc(NC(=O)OCCNC(=O)CCNC(=O)[C@H](CC(C)C)NC(=O)C(C)(C)NC(=O)C(C)(C)NC(=O)[C@H](CC(C)C)NC(=O)CCNC(=O)C(C)(C)NC(=O)[C@H](CC(C)C)NC(=O)CCNC(=O)[C@@](C)(CC)NC(=O)[C@H](C)NC(=O)CCNC(=O)C(C)(C)NC(=O)[C@H](C)NC(=O)[C@@H]3CCCN3C(=O)[C@@](C)(CC)NC(=O)[C@H](Cc3ccccc3)NC(=O)C3CCCN3C(=O)C(C)(C)NC(=O)C3CCCN3C(=O)C(C)(C)NC(C)=O)c(=O)oc2c1 (stereo partly drawn) | -79.4% (active) |
| COC(=O)[C@]12CCC(C)(C)C[C@H]1C1=CC[C@@H]3[C@@]4(C)C/C(=C/c5cccnc5)C(=O)C(C)(C)[C@@H]4CC[C@@]3(C)[C@]1(C)CC2 | -49.8% [100 µM] (active) |
| CC(C)[C@H]1COC(=O)N1[C@@H]1C(=O)N([C@@H](CCC(=O)N2CCN(C3CCCC3)CC2)C(=O)N[C@@H]2CCCc3ccccc32)[C@@H]1/C=C/c1cccc(Cl)c1 | 36.6% (inactive) |
| CCN=Cc1c(O)c(O)c(C(C)C)c2cc(C)c(-c3c(C)cc4c(C(C)C)c(O)c(O)c(C=NCC)c4c3O)c(O)c12 | 61.6% (inactive) |
| O=c1cc(-c2ccccc2)oc2c(O)c(O)ccc12 | 58.8% (inactive) |
| COc1ccc(C2NC(=O)C(C#N)c3c2sc2c(F)cccc32)cc1 (stereo not drawn) | 33.3% (inactive) |
| COc1cc(-c2nc(SCCC(C)C)nc(Nc3ccccc3)c2C#N)cc(OC)c1OC | 100% (inactive) |
| O=C(N/N=C\c1cc(Cl)ccc1O)N/N=C/c1cc(Cl)ccc1O | 50.4% (inactive) |
| Cc1ccc(S(=O)(=O)Oc2ccc([N+](=O)[O-])cc2[N+](=O)[O-])cc1 | -8.49% (active) |
| COCCCNc1nc(NC(=O)c2cc(OC)cc(OC)c2)cc(-c2cccnc2)n1 | 107% (inactive) |
| CC1(C)CC[C@]2(C(=O)O)CC[C@]3(C)C(=CC[C@@H]4[C@@]5(C)C/C(=C/c6ccco6)C(=O)C(C)(C)[C@@H]5CC[C@]43C)[C@@H]2C1 | -31.5% [100 µM] (active) |
| O=C(N=c1n(-c2ccccc2)nc2n1CCN2C1=NCCN1)c1ccc(Cl)cc1 | 107% (inactive) |
